An excerpt weighted towards active compounds, which were near 2.8% of everything screened.
KCNH2 WT inh – qHTS for Inhibitors of KCHN2 3.1: Wildtype qHTS; U2OS, BacMam KCNH2, thallium flux FluxOr; hits give low values; activity change, % at 1.84 µM; hit rate 0.37% among 340,000; Voltage-gated inwardly rectifying potassium channel KCNH2 (Homo sapiens), Q12809;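 active = maximum activity change below -70%; inconclusive = maximum activity change between -70% and -50%; inactive = maximum activity change above -50%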; note: % is set by controls: 0 for no effect and ±100 for the full control effect
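U2OS cells transduced with wild-type KCNH2 virus are loaded with FluxOr dye for 45 min, and thallium flux is measured in kinetic reads before and after stimulation buffer. Rate constants are normalized to DMSO controls.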
GLS inh – qHTS for Inhibitors of Glutaminase (GLS); GLS enzymatic activity, qHTS titration; Potency, µM (highest dose often 45.5 µM), for the others: top-dose activity change, negative = inhibition, actives largely listed as inhibitors; hit rate 0.21% among 410,000; AID 624170, 2012; note: potency is the fitted concentration of half-maximal effect; % is set by controls: 0 for no effect and ±100 for the full control effect
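Glutamate formation by hKGA was monitored fluorometrically using coupled glutamate oxidase, HRP and Amplex Red. Substrate was added as 1 mM L-glutamine solution; incubation was 30 min at RT after an initial read.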
GLP-1R inv ag – qHTS of GLP-1 Receptor Inverse Agonists (Inhibition Mode) | HEK293 GLP-1R CRE-luciferase, luminescence, 24 h; GLP-1R form is constitutively active | Potency, µM (series often up to 38.3 µM), for the others: top-dose activity change, negative = inhibition, most hits filed as inhibitors | hit rate 1.6% among 410,000; note: potency is the fitted concentration of half-maximal effect; % is set by controls: 0 for no effect and ±100 for the full control effect; nearly all actives have a fitted effect of over 55% in size
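Luminescence readout: a drop in cAMP-driven luciferase signal flags inverse agonism at a constitutively active GLP-1R stably expressed in HEK293. Compound exposure lasted 24 hr at 37 deg C, 5% CO2.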
HEK293 tox – qHTS of GLP-1 Receptor Inverse Agonists: Cytotox Screen; HEK293 cAMP-luciferase reporter cells, luminescence, 24 h; Potency, µM (highest dose often 38.3 µM), for the others: at the highest dose activity change, negative = inhibition, usual class: inhibitors; hit rate 0.13% among 410,000; AID 624418, 2012;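 note: loss of luciferase light is scored as toxicity; potency is the fitted concentration of half-maximal effect; % is set by controls: 0 for no effect and ±100 for the full control effect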
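A 23 nL compound transfer followed 12 hours of cell culture at 37 deg C; exposure then lasted 24 hr. Luciferase assay detection reagent was dispensed and plates read for luminescence after a 12 min room-temperature wait.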
GLP-1R agonist – qHTS of GLP-1 Receptor Agonists; AID 624172, 2012; Glucagon-like peptide 1 receptor (Homo sapiens), P43220; Potency, µM (series often up to 45.6 µM), without a hit: top-dose activation, hits mostly activators; hit rate 0.007% among 380,000; HEK293 GLP-1R CRE-luciferase, luminescence, 4-6 h; cells express a hypersensitive GLP-1R form; note: potency is the fitted concentration of half-maximal effect; % of control where 0% means no effect
KCNH2 3.1 inh – qHTS for Inhibitors of KCHN2 3.1: Mutant qHTS. Potassium voltage-gated channel subfamily H member 2, brain isoform KCNH2 3.1 (human). U2OS KCNH2 3.1, thallium flux FluxOr; hits give low values. activity change, % (tested at about 1.8 µM). hit rate 0.95% among 340,000. AID 720553, 2013;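 active = maximum activity change below -70%; inconclusive = maximum activity change from -70% to -50%; inactive = maximum activity change above -50%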;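 note: thallium influx rate constant from kinetic fluorescence after stimulation buffer; % is set by controls: 0 for no effect and ±100 for the full control effect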
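U2OS cells transduced with KCNH2 3.1 mutant virus (1.77 x 10^8 /mL, 4 h), plated overnight at 37 C, loaded 45 min with FluxOr dye plus Red40 quencher. Thallium flux rate constant from kinetic reads after stimulation buffer, normalised to controls.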
* = called active by the depositor; ? = inconclusive; · = no result given. Unless noted, calls come from the whole dose curve; as a rule, active = well fitted curve in the direction sought with a large enough effect; inconclusive = small, poorly fitted or top-dose-only effect, or another doubt; inactive = no such curve, though single readings can be large; an effect the other way counts as inactive or inconclusive.

SMILES	KCNH2 WT inh	GLS inh	GLP-1R inv ag	HEK293 tox	GLP-1R agonist	KCNH2 3.1 inh
Cn1c(CCCOc2ccc(Cl)cc2Cl)nnc1SCC(=O)Nc1cccc(F)c1	2	-16%	2%	0%	22%	-3
CC(C)(C)c1ccc(C(=O)N2CCC3(CC2)NCCc2[nH]cnc23)cc1	-5	-16%	4%	-12%	1%	4
CC(OCC(O)CN(C)Cc1nc2ccccc2c(=O)[nH]1)c1ccc(Cl)cc1 (configuration not stated)	-4	3%	10µM*	-27%	23%	-26
CCOC(=O)c1c(C)oc2nc(C)nc(NCCCN3CCN(c4ccccc4OC)CC3)c12	·	-1%	0%	5%	·	·
CCN(CC)c1ccc(NC(=O)Nc2ccc(C(C)=O)cc2)cc1	-2	16%	?	5%	4%	-20
CS(=O)(=O)N1CCc2cc(C(=O)Nc3ccc(Cl)c(C(F)(F)F)c3)ccc21	·	-9%	10µM*	?	·	·
O=C1c2ccccc2C(=O)N1CSc1nnc(Nc2ccccc2F)s1	-20	22%	0%	2%	10%	6
O=C(NN=C1CCCC1)c1[nH]c2ccc(Cl)cc2c1-c1ccccc1	18	-10%	3.2µM*	?	21%	0
CCOC(=O)C(=NCC1CCCO1)NNc1cc(Cl)ccc1Cl (configuration not stated)	-5	0%	11µM*	5%	20%	19
O=C(Nc1ccccn1)c1csc2c1CCCC2	-12	12%	0%	6%	17%	14
O=C1CCC(/C=C/c2ccccc2)=NN1Cc1ccccc1Cl	3	-10%	10µM*	11%	1%	6
O=C(CSc1ccc(-c2ccccn2)nn1)NCc1ccccc1	-115*	5%	6%	17%	8%	2
Cc1c(C(=O)NCCc2ccccc2)cccc1-n1cnc2cccnc21	·	-9%	15%	-10%	·	·
CCOc1ccc(NC(=O)CN(c2ccc(OC)c(OC)c2)S(=O)(=O)c2ccc(C)cc2)cc1	0	0%	-13%	-6%	4%	-5
CC/C(=N/NC(=O)c1ccc(Br)cc1)c1ccc(OCCN2CCOCC2)cc1	2	-12%	?	?	8%	6
COc1ccc(-c2oc3ccccc3c2C#CC(C)(C)O)cc1	11	2%	?	6%	14%	4
Cc1cccn2cc(COc3ccc(-c4ccccc4)cc3)nc12	4	3%	-31%	-18%	23%	-101*
CC(OC(=O)CCCN=C1NS(=O)(=O)c2ccccc21)C(=O)Nc1ccc(F)cc1Cl (configuration not stated)	30	0%	8%	23%	0%	31
COc1ccc(S(=O)(=O)NCCSCc2cccc(C)c2)cc1Br	9	4%	11µM*	-1%	8%	0
CC(=O)Oc1ccc(C(=O)Nc2ccc(C3(C#N)CCCC3)cc2)cc1	-17	-4%	2.2µM*	-11%	-6%	-7
O=C(CO)NCCCOc1cccc(CN2CCCCC2)c1	·	-2%	·	·	2%	·
COc1ccc2c(Sc3ccc(Cl)cc3)c(C(=O)NCCCN3CCCCC3)[nH]c2c1	·	-10%	?	-12%	·	·
CC1CCc2c(sc3nnn(CCCCOc4ccc(Cl)cc4)c(=O)c23)C1 (configuration not stated)	·	-13%	6%	7%	·	·
O=C(c1ccc(=O)[nH]c1)N1CCN(S(=O)(=O)c2cc(C(F)(F)F)ccc2Cl)CC1	2	0%	-31%	10%	1%	-15
C/C=C1\COC(C(=O)NCc2ccccc2)(C(F)(F)F)C=C1C=C(C)C (configuration not stated)	14	0%	10µM*	1%	8%	-12
SMILES	KCNH2 WT inh	GLS inh	GLP-1R inv ag	HEK293 tox	GLP-1R agonist	KCNH2 3.1 inh
CCCCC(CC)C(=O)Nc1cc(C(=O)NCc2ccc(C)cc2)ccc1N1CCC2(CC1)CC(c1cccc(Br)c1)=NO2 (configuration not stated)	-4	1%	-2%	-1%	-2%	-9
O=C(c1ccccc1Cl)N1CCC(N2CCC(C(=O)N3CCCC3)CC2)CC1	-10	6%	26%	-3%	0%	-87*
CC(C)/C=C(/C(=O)c1ccc(Cl)cc1Cl)n1cncn1	6	7%	?	-24%	-2%	0
O=C(NC1CCC(C(=O)O)CC1)OCc1ccccc1 (configuration not stated)	-7	-4%	-10%	5%	0%	-11
CC(Oc1ccc(Br)cc1)C(=O)N1CCC(C(N)=O)CC1 (configuration not stated)	-5	14%	-9%	0%	2%	-71*
COc1cccc2c1C(=O)c1c(O)c3c(c(O)c1C2=O)C[C@@](O)(C(=O)CO)C[C@@H]3O[C@H]1C[C@H](N)[C@H](O)[C@H](C)O1	-8	17%	?	?	-10%	-23
CC(=O)CN1Cc2ccccc2/C1=N\C(=O)Nc1ccccc1	0	4%	4%	2%	-1%	-78*
CCOC(=O)[C@H]1[C@H]2COc3ccccc3[C@@H]2N2C(=O)c3cc(Br)ccc3NC(=O)[C@@]12C	18	-1%	?	0%	-1%	-21
CC(=O)c1ccc(NC(=O)COC(=O)c2ccccc2N=Nc2ccc(N(C)C)cc2)cc1	-6	21%	43%	10µM*	7%	-7
N#CC(CCc1ccccc1[N+](=O)[O-])(CCc1ccccc1[N+](=O)[O-])C(N)=O	?	-4%	1%	12%	17%	-121*
COc1ccc(CCN2C(=O)CN(C3CCCCCC3)C(=O)C2c2ccc(Cl)cc2)cc1OC (configuration not stated)	·	-5%	-13%	-1%	·	·
O=C(O)c1ccc(-n2cccc2/C=C2/NC(=O)N(c3ccccc3)C2=O)cc1	6	10µM*	13%	-10%	0%	11
Cc1ccc(S(=O)(=O)N(C)c2cc(S(=O)(=O)N3CCC(C)CC3)c(C)cc2C)cc1	0	0%	13µM*	-1%	-6%	·
